Experimental data taken from PubChem BioAssay (NCATS).
Where “and” joins values, the source holds several entries; their conditions need not be identical. Equal values may be shown once. Records with an inconclusive call do not appear. Calls of active or inactive are those of the source. The call rests on the fitted dose curve; in most records, active means well fitted inhibition curve with a large enough effect; inconclusive means small, poorly fitted or top-dose-only effect; inactive means flat fitted curve, though single readings scatter.

Experiments:
[1] = tested on: PC26; test: qHTS profiling for inhibitors of Plasmodium falciparum proliferation (AID 504749);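 further: 0% = DMSO vehicle and full inhibition = artemisinin control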; conditions: P. falciparum in erythrocytes, SYBR Green DNA, 72 h; series mostly up to 28.7 µM
Procedure, shortened: (§1)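 Three-day growth assay of blood-stage parasites in erythrocytes (0.3% parasitemia, 2.5% hematocrit) at 37 C, 5% CO2, quantified by SYBR Green DNA staining after overnight detergent lysis.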

[2] = tested on: PC49; test: as above; conditions: P. falciparum in erythrocytes, SYBR Green DNA, 72 h; series mostly up to 28.7 µM
Procedure, shortened: as §1

[3] = tested on: SC27B; test: as above; conditions: P. falciparum in erythrocytes, SYBR Green DNA, 72 h; series mostly up to 28.7 µM
Procedure, shortened: as §1

[4] = tested on: TAB109; test: as above; conditions: P. falciparum in erythrocytes, SYBR Green DNA, 72 h; series mostly up to 28.7 µM
Procedure, shortened: as §1

[5] = tested on: TAB113; test: as above; conditions: P. falciparum in erythrocytes, SYBR Green DNA, 72 h; series mostly up to 28.7 µM
Procedure, shortened: as §1

[6] = tested on: TAB165; test: as above; conditions: P. falciparum in erythrocytes, SYBR Green DNA, 72 h; series mostly up to 28.7 µM
Procedure, shortened: as §1

[7] = tested on: W2; test: as above; conditions: P. falciparum in erythrocytes, SYBR Green DNA, 72 h; series mostly up to 28.7 µM
Procedure, shortened: as §1

[8] = tested on: KB-3-1; test: Cytotoxic Profiling of Annotated Libraries Using Quantitative High-Throughput Screening (AID 1296008); conditions: Five cell lines viability, CellTiter-Glo ATP luminescence, 48-72 h; max response: active compounds read low; further: on the % scale 0 is the no-effect control and ±100 the full control effect
Procedure, shortened: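 Cytotoxicity was measured as CellTiter-Glo ATP luminescence, read after 10 min at room temperature. Compound treatment of the cells lasted 48 or 72 hr at 37 degrees Celsius in a qHTS format.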
Further: nearly all actives have a fitted effect of over 60% in size.

CC(C)(CO)[C@@H](O)C(=O)NCCC(=O)NCCSSCCNC(=O)CCNC(=O)[C@H](O)C(C)(C)CO
inactive: Potency [1] | Potency [2] | Potency [3] | Potency [4] | Potency [5] | Potency [6] | Potency [7] | max response [8] -0.241%

Nc1ncnc2c1ncn2[C@H]1CC[C@@H](CO)O1
inactive: Potency [1] | Potency [2] | Potency [3] | Potency [4] | Potency [5] | Potency [6] | Potency [7] | max response [8] -2.72%

CC/C(=C(/CC)c1ccc(OP(=O)(O)O)cc1)c1ccc(OP(=O)(O)O)cc1
inactive: Potency [1] | Potency [2] | Potency [3] | Potency [4] | Potency [5] | Potency [6] | Potency [7] | max response [8] -7.92%

NC(=S)NS(=O)(=O)c1ccc(N)cc1
inactive: Potency [1] | Potency [2] | Potency [3] | Potency [4] | Potency [5] | Potency [6] | Potency [7] | max response [8] 5.24%

NCC[C@H](O)C(=O)N[C@@H]1C[C@H](N)[C@@H](O[C@H]2O[C@H](CN)CC[C@H]2N)[C@H](O)[C@H]1O[C@H]1O[C@H](CO)[C@@H](O)[C@H](N)[C@H]1O
inactive: Potency [1] | Potency [2] | Potency [3] | Potency [4] | Potency [5] | Potency [6] | Potency [7] | max response [8] 4.22%

CC1C(=O)CC2C3(C)CCC2(C(C)C(=O)O)C(=O)C13 (configuration not stated)
inactive: Potency [1] | Potency [2] | Potency [3] | Potency [4] | Potency [5] | Potency [6] | Potency [7] | max response [8] 5.4%

O=C1c2ccccc2CN2C(=O)c3ccccc3CN12
inactive: Potency [1] | Potency [2] | Potency [3] | Potency [4] | Potency [5] | Potency [6] | Potency [7] | max response [8] 1.75%

Oc1cc(O)cc(O)c1
inactive: Potency [1] | Potency [2] | Potency [3] | Potency [4] | Potency [5] | Potency [6] | Potency [7] | max response [8] 3%

CCCCCCOC(=O)c1cccnc1
inactive: Potency [1] | Potency [2] | Potency [3] | Potency [4] | Potency [5] | Potency [6] | Potency [7] | max response [8] 6.05%

C(=C\c1ccncc1)/c1ccccc1
inactive: Potency [1] | Potency [2] | Potency [3] | Potency [4] | Potency [5] | Potency [6] | Potency [7] | max response [8] 1.91% and -0.505%

CNC(=O)OCc1cccc(COC(=O)NC)n1
inactive: Potency [1] | Potency [2] | Potency [3] | Potency [4] | Potency [5] | Potency [6] | Potency [7] | max response [8] 2.4%

NCC(O)CC(=O)O (configuration not stated)
inactive: Potency [1] | Potency [2] | Potency [3] | Potency [4] | Potency [5] | Potency [6] | Potency [7] | max response [8] 3.49%

C[C@H](CCCC(C)(C)O)[C@H]1CC[C@H]2[C@@H]3CC=C4C[C@@H](O)CC[C@]4(C)[C@H]3CC[C@]12C
inactive: Potency [1] | Potency [2] | Potency [3] | Potency [4] | Potency [5] | Potency [6] | Potency [7] | max response [8] 2.18%

CC(C)c1ncc([N+](=O)[O-])n1C
inactive: Potency [1] | Potency [2] | Potency [3] | Potency [4] | Potency [5] | Potency [6] | Potency [7] | max response [8] -7.8%

O=C(O)Cc1nn(Cc2ccc(Br)cc2F)c(=O)c2ccccc12
inactive: Potency [1] | Potency [2] | Potency [3] | Potency [4] | Potency [5] | Potency [6] | Potency [7] | max response [8] 1.97%

CCC(Cc1c(I)cc(I)c(O)c1I)C(=O)O (configuration not stated)
inactive: Potency [1] | Potency [2] | Potency [3] | Potency [4] | Potency [5] | Potency [6] | Potency [7] | max response [8] -4.91%

O=S(=O)(O)CCCS(=O)(=O)O
inactive: Potency [1] | Potency [2] | Potency [3] | Potency [4] | Potency [5] | Potency [6] | Potency [7] | max response [8] 0.835%

O=C(CCCCCCCCCCCCC1CCCC1)Nc1ccc(S(=O)(=O)c2ccc(NC(=O)CCCCCCCCCCCCC3CCCC3)cc2)cc1
inactive: Potency [1] | Potency [2] | Potency [3] | Potency [4] | Potency [5] | Potency [6] | Potency [7] | max response [8] 4.77%

NC(=O)[C@@H]1CCCN1C(=O)[C@H](Cc1cnc[nH]1)NC(=O)[C@@H]1CCC(=O)N1
inactive: Potency [1] | Potency [2] | Potency [3] | Potency [4] | Potency [5] | Potency [6] | Potency [7] | max response [8] 0.162%

O=P(O)(O)CP(=O)(O)O
inactive: Potency [1] | Potency [2] | Potency [3] | Potency [4] | Potency [5] | Potency [6] | Potency [7] | max response [8] -3.6%

NC(=O)C1c2ccccc2CCc2ccccc21
inactive: Potency [1] | Potency [2] | Potency [3] | Potency [4] | Potency [5] | Potency [6] | Potency [7] | max response [8] 5.54%

C=CCOc1ccc(CC(=O)O)cc1Cl
inactive: Potency [1] | Potency [2] | Potency [3] | Potency [4] | Potency [5] | Potency [6] | Potency [7] | max response [8] 11.1%

O=C1c2ccccc2C(=O)C1c1ccc(Cl)cc1
inactive: Potency [1] | Potency [2] | Potency [3] | Potency [4] | Potency [5] | Potency [6] | Potency [7] | max response [8] -7.12%

COc1cc(S(C)=O)ccc1-c1nc2ncccc2[nH]1 (configuration not stated)
inactive: Potency [1] | Potency [2] | Potency [3] | Potency [4] | Potency [5] | Potency [6] | Potency [7] | max response [8] 26.5%
